This passage reports INHIBITION results from ChEMBL document CHEMBL4513216, “Probing the Open Global Health Chemical Diversity Library for Multistage-Active Starting Points for Next-Generation Antimalarials” (ACS Infect Dis, 2020).

Out of some 69,000 compounds screened, about 8,600 (12%) showed an effect of 50% or more. Only a selection was taken, and strong results are over-represented in it overall.

This experiment has as its system Plasmodium berghei. Put plainly: Screen against P. berghei liver stage (PbLuc), transformed with Luciferase, at 10uM. The class given is functional, HepG2. Particulars: tested at 10 uM.
For the compound `Cc1ccc(S(=O)(=O)n2ccn(C(=O)COc3ccccc3)c2=O)cc1`, the INHIBITION was 44.1%. For the compound `O=C(N[C@H]1CCCC[C@@H]1O)c1ccc2nc(-c3ccccc3)[nH]c2c1`, the INHIBITION is given as -85.3%. In the case of `Cc1ccc(C(=O)N2C[C@H]3CC[C@@H](C2)N(Cc2ccccc2)C3)cn1`, the INHIBITION is -13%. As for `Cc1cc(-c2cnc(N3CCNC(=O)C3)nc2-c2ccoc2C)on1`, the INHIBITION is recorded as 14.7%. The figure for `COCCNC(=O)NC(C)COc1ccc(F)cc1F` (centres undefined) is -2.48%. Consider `Cc1cccc(CN2C(=O)CC[C@@H]3[C@H]2CCN3C(=O)c2ccsc2)n1`, for which the INHIBITION is on record as 14.8%.

Regarding `O=C(Cc1ccccc1)NCc1ncc(-c2ccccc2C(=O)O)cn1`, the INHIBITION is 1.65%. The figure for `Cc1cc(C(=O)N2CCC3(C2)CN(c2cccnc2)C(=O)CN3C)[nH]n1` (centres undefined) is 22.4%. The figure for `Cn1cccc1C(=O)N1CC[C@H]2[C@H]1CCN2CC1CCOCC1` is 27.5%. With `CCc1noc(CS(=O)(=O)Cc2ccccc2Cl)n1` the figure was 52.6%; with `CCCc1ccc2oc(C(=O)N3CCN(CCC(N)=O)CC3)c(C)c2c1`, 18.5%.

As to `Fc1cccc(OC2CCN(CCn3cc4ccccc4n3)CC2)c1`, the INHIBITION was determined as 75.2%. The figure for `O=C(NC1(c2nccs2)CCCC1)c1cc(C2CC2)[nH]n1` is 29.8%; for `Cn1ccnc1C(NCc1ccc(Br)cc1)c1ccccc1` (centres undefined) it is -32.9%. As for `N#Cc1cccc(OCC(=O)N(Cc2ccncc2)C2CC2)c1`, the INHIBITION was determined as 59.1%. The figure for `Cc1ncccc1CNCC1CCN(CCO)CC1` is -64.9%; for `CC(C)c1noc(CCC(=O)Nc2cc(C(F)(F)F)c[nH]c2=O)n1` it is 41.5%. With `CC(C)(C)c1nc(CN2CCOC(Cn3cccn3)C2)no1` (centres undefined) the figure was -29.1%; with `N#Cc1nccnc1N1CCC(OCCCc2ccccc2)C1` (centres undefined), 72.3%. As for `CC(C)n1ccnc1CN1CCCN(C(=O)CC2CCCO2)CC1` (centres undefined), the INHIBITION is -32%. With `COc1ccc(CN2CC[C@H](O)[C@@H]2Cc2cnn(C)c2)cc1` the figure was 47.4%; with `Cn1ncc2c(NCC3CCCN3c3cccnn3)ncnc21` (centres undefined), 21.5%.

`Cc1cc(C)cc(CCC(=O)N(C)CCc2cn[nH]c2)c1`: the INHIBITION was -10.2%.

With `Cc1noc(C)c1CN1CCc2ncnc(-c3cccnc3)c2CC1`, the INHIBITION came out at 25.8%.

With `Cc1nc2c(c(C)c1CC(=O)NCc1ccc(F)cc1)c(=O)[nH]n2C`, the INHIBITION was -12.1%. In the case of `Cc1ccc(C(=O)N2Cc3ccccc3OC3(CCOCC3)C2)cn1`, the INHIBITION is 52%. With `CCCc1nnc(N(C)CC2CCN(CC(C)C)C2)o1` (centres undefined) the figure was -62.4%. With `Cc1nc(COC(=O)c2cccc3c2OCCO3)no1` the figure was 70.1%. The figure for `O=C1NC2(CCN(Cc3ccccc3Cl)CC2)CC1c1ccccc1` (centres undefined) is 68.4%; for `Cc1ccc(N2CC3(COCCN(Cc4cccnc4)C3)OCC2=O)s1` (centres undefined) it is 39.2%; for `COC(=O)N1CCN(Cc2csc(-c3ncccn3)n2)CC1` it is -42.5%. On to `COCCN1CC2(CCCN(C(=O)NCCc3cccs3)C2)CCC1=O` (centres undefined), for which the INHIBITION was 56.5%. With `O=C(CCN1CCOC(Cn2cccn2)C1)NC1CCCCC1` (centres undefined) the figure was -107%; with `Cc1cc(=O)[nH]cc1C(=O)N1Cc2ccccc2N(C)CC1C` (centres undefined), 52.6%. The figure for `CCSC1=Nc2c(cnn2-c2ccc(Cl)cc2)C2=NCCCN12` is -37.1%. With `CCc1cnc(N2CC[C@H]3[C@@H]2CCC(=O)N3c2cccnc2)nc1` the figure was -24.1%. For `Cc1ccccc1C1CCN(CCn2cc(-c3cccc(O)c3)nn2)C1` (centres undefined), the INHIBITION is 59.3%. With `COc1ccc(CC(=O)N2CCC3(CC2)CCN(CC(C)C)C3=O)cc1`, the INHIBITION is reported as 35.8%.

Turning to `COc1ccc(CN(Cc2cncn2C)CC2CCCO2)cc1` (centres undefined), the INHIBITION is listed as 35.2%. The figure for `COc1ncc(C2(O)CCN(Cc3cccc(F)c3F)CC2)c(OC)n1` is 44.1%; for `COc1ncc(CN2CCOC(C)(C(=O)N3CCOCC3)C2)cn1` (centres undefined) it is 41.2%; for `CC(C)(C)c1n[nH]cc1CNCC1CCN(C2CC2)C1` (centres undefined) it is 26.3%. With `Cc1cc2c(cc1NC(N)=O)OCO2` the figure was 43.2%; with `Cc1cc(N(C)C)nc(NCCn2cccn2)n1`, -24.4%. In the case of `CN1C(=O)CC(C(=O)O)C12CCN(Cc1ccc(F)cc1Cl)CC2` (centres undefined), the INHIBITION is listed as 18.8%. With `NC(=O)C1CCN(C(=O)CCCc2nnc(-c3ccccc3)o2)C1` (centres undefined) the figure was 14.4%; with `Cc1cnn(CC2CCN(CC(O)Cn3cccn3)CC2)c1` (centres undefined), 68.5%; with `Nc1nccnc1C1CN(C(=O)c2cnccn2)CCO1` (centres undefined), -9.32%. With `O=C(c1sccc1Cl)N1CCC(Cn2cc(CO)nn2)CC1`, the INHIBITION is listed as 10.7%. The figure for `CCc1cc(O)n2nc(C3CCCN3C(=O)c3ccccn3)cc2n1` (centres undefined) is 18.85%; for `NCC1CCC(C(NC(=O)CC2CCCCC2)c2ccccn2)CC1` (centres undefined) it is 38.2%.

Regarding `Cc1cc(N2CCC(N(C)Cc3cc(=O)c(O)co3)CC2)nc(C)n1`, the INHIBITION is recorded as 28.7%. In the case of `Cc1nc(CN2CCN(S(=O)(=O)N3CCCCC3)CC2)oc1C`, the INHIBITION is 19.4%. On to `Cc1cccc(CN2C(=O)CC[C@@H]3[C@H]2CCN3Cc2cccnc2)n1`, for which the INHIBITION is 31.1%.

Take `Cc1cc(CCC(=O)N(C)C)nc(C2CCCCN2)n1` (centres undefined): the INHIBITION was found to be 26.3%.

Regarding `Cc1occc(=O)c1OCc1noc(C(=O)NCC(C)C)n1`, the INHIBITION is 26.9%. For `Cc1nsc(C(=O)NCCc2cccs2)n1`, the INHIBITION is reported as -12.1%. `Cc1ccc(CN(C)c2nccc(-c3cn(C)nc3C)n2)o1`: the INHIBITION is 50.7%. With `Cc1cnccc1N1CCCN(C(=O)CCCn2ccnc2C)CC1` the figure was -2.48%; with `CCc1ccc(CN2C[C@@H](C)C3(CCN(CC(=O)N(C)C)C3=O)C2)o1` (some centres undefined), 21.1%; with `Cc1ccc(CN(CCCn2ccnc2)Cc2cccs2)s1`, 82.1%. The figure for `CCc1ncc2c(n1)CN(Cc1cc(C)on1)CC2` is 35.4%; for `CC(C)NC(=O)c1cc2c([nH]c1=O)CC(c1cccs1)CC2=O` (centres undefined) it is 62.3%. The figure for `CCc1ccsc1C(=O)N1CCCN(Cc2cscn2)CC1` is -16%.

In the case of `COc1ccccc1C(=O)N1CCN(C(=O)CCn2ccnc2)CC1`, the INHIBITION is recorded as -27.4%. The figure for `COCCn1cc(CC(=O)Nc2c(C)nn(C)c2C)c2ccccc21` is 37.8%; for `Cc1ncn(CCNC(=O)Nc2ccccc2)c(=O)c1C` it is -10.6%; for `CCn1c(Cn2cncn2)nnc1C1CCN(Cc2ccncc2)CC1` it is -22.1%. The figure for `CCN(C)S(=O)(=O)N(Cc1cscn1)c1ccccc1` is 66.4%.
